Screening results deposited in PubChem by several laboratories.
This is a sample that favours compounds with a hit; in the whole collection about 4.3% have one here.
HIF-2a block = HIF-2a inhibition; inhibition, % at 18.8 µM; 786-0 RCC cells HIF-2a reporter, luciferase luminescence, overnight; actives 0.72% (n = 360,000); AID 624352;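 active = inhibition of the luminescence signal of 40% or more relative to plate controls, in a single-dose primary screen at 18.75 µM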
CHOP inhibitor = blocks CHOP induction under ER stress; CHO-K1 CHOP-promoter luciferase, tunicamycin-induced, 15-18 h; inhibition, % at 10 µM; actives 3.8% (n = 220,000); AID 2732;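 active = compounds that reduced the stress-induced luciferase reporter signal by more than about 70% of percent inhibition, limit read from the data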
CF NFkB inh = cystic fibrosis NF-kB activation inhibition | KKLEB NF-kB-GFP reporter, PAF-induced, GFP fluorescence overnight | AID 588850 | actives 0.86% (n = 360,000) | inhibition, % at 5 µM;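 active = at least 50% inhibition at 5 µM, scaled per plate between neutral and stimulator controls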;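 also: PAF is a Pseudomonas aeruginosa culture filtrate used as stimulus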
Peg3 promoter = reduces Peg3 promoter-driven luciferase expression in HeLa; HeLa PEG-Prom luciferase reporter, luminescence, overnight; actives 1.7% (n = 360,000); AID 588405; inhibition, % at 20 µM;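 active = inhibition of at least 50% at 20 µM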
KKLEB tox = counter-screen for CF NF-kB inhibitors: cytotoxicity. AID 602141. activity change (cytotoxicity), % at 5 µM. actives 0.36% (n = 360,000). KKLEB CF airway cells viability, ATPlite luminescence, overnight; active compounds read low; cells stimulated with P. aeruginosa culture filtrate;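 active = corrected activity change at or below -50% at 5 µM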
MITF TRPM1 inh = reduces MITF-dependent TRPM1 promoter luciferase signal; SK-MEL-5 TRPM1 promoter luciferase, 24 h; inhibition, % at 12.5 µM; actives 0.83% (n = 330,000); AID 488899;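 active = mean inhibition across replicates of 60% or more, whatever share of single replicates reaches that level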
Hits are given with their value; . = inactive; ? = inconclusive; / = no result shown.

SMILES	HIF-2a block	CHOP inhibitor	CF NFkB inh	Peg3 promoter	KKLEB tox	MITF TRPM1 inh
COc1ccc(C(=O)Nc2cccc(/C=C(\CCC(=O)O)c3nc4ccccc4s3)c2)cc1	.	83	.	.	.	.
N#Cc1cnc2c(-c3ccccc3)c(-c3ccccc3)nn2c1N	.	78	.	.	.	.
O=C(Nc1cccc(C(F)(F)F)c1)N1CCC(c2nc(-c3ccc(F)cc3)no2)CC1	.	91	.	.	.	.
CSCCNC(=O)C1(C)CCN1C(=O)CCc1ccccc1 (stereo unspecified)	.	/	.	.	.	/
COc1ccc(/C=N/n2cc(-c3ccc(OC)cc3)nc2N)cc1	.	70	.	.	.	.
Cc1ccccc1NC(=S)N(Cc1ccccn1)Cc1ccccc1Cl	.	.	.	.	.	.
O=c1cc(N2CCCCC2)c(-c2ccccc2)nn1Cc1ccc(F)cc1	.	81	.	.	.	.
CCOC(=O)CSc1c(-c2ccccc2)c2cc(Cl)ccc2[nH]c1=O	.	91	.	.	.	.
CC(C)Cn1c(N)c(C(=O)NCC2CCCO2)c2nc3ccccc3nc21 (stereo unspecified)	.	.	.	.	.	.
O=C1NC[C@H](Cc2ccccc2)N(CCc2cc(C(F)(F)F)cc(C(F)(F)F)c2)C1=O	.	/	/	/	/	/
Cc1nc(C(=O)N/N=C/c2[nH]ncc2Br)cs1	.	.	.	.	.	.
CC12CCCC[C@@H]1CCC1C2CCC2(C)C1CC[C@@]2(O)CNCCO (stereo partly specified)	.	/	.	110	.	.
CCOc1cc(N2CCOCC2)c(OCC)cc1NC(=O)c1ccc(OC)cc1	.	.	.	.	.	.
O=S(=O)(c1ccccc1)n1ccc(-c2cnc(-c3ccccc3)s2)n1	.	.	.	.	.	.
Cc1cc(C)c(C(=O)COc2cccnc2[N+](=O)[O-])cc1C	.	.	.	.	.	.
Cc1ccc(-n2c(C3CC3c3ccc(Cl)cc3)n[nH]c2=S)cc1 (stereo unspecified)	.	.	.	.	.	.
O=C(CNc1ccc(F)cc1)N/N=C/c1c(O)ccc2ccccc12	.	/	.	51.2	.	.
CC[C@@H](C(=O)[C@@H](C)[C@@H](O)[C@H](C)CCc1ccc(C)c(O)c1C(=O)O)[C@H]1O[C@](CC)([C@H]2CC[C@](O)(CC)[C@H](C)O2)C[C@@H]1C	.	/	76	94	-51	.
CC(C(=O)Nc1ccc(S(=O)(=O)N2CCOCC2)cc1)N1C(=O)C2CC=CCC2C1=O (stereo unspecified)	.	.	.	.	.	.
COc1ccc(NC(=O)c2ccc(-c3ccc(-c4noc(C)n4)cc3C)cc2)cc1N1CCN(C)CC1	.	.	.	64	.	?
COc1ccc(S(=O)(=O)N2CCC(C(=O)NCCc3ccccc3)CC2)cc1	.	/	.	.	.	.
Cc1cc(C)cc(Oc2ccccc2/C=N\O)c1	.	73	.	.	.	.
Cc1cccc(/C=C\c2nc3ccccc3c(=O)[nH]2)c1	.	101	.	.	.	.
CC(C)Cc1n[nH]c(=O)[nH]1	.	83	.	.	.	.
COc1ccc(-c2nnc(SCC(=O)Nc3sc4c(c3C#N)CCCC4)n2-c2ccccc2)cc1	.	.	63	53	-73	.
SMILES	HIF-2a block	CHOP inhibitor	CF NFkB inh	Peg3 promoter	KKLEB tox	MITF TRPM1 inh
Cc1ccc(SC(C)c2nc(-c3ccccc3)no2)cc1 (stereo unspecified)	.	72	.	.	.	.
CCCCCOc1ccc(Br)cc1CSC(=N)N	.	84	.	104	.	.
Oc1ccc(C[C@H]2CN([C@@H](Cc3ccc(O)cc3)CN3CCC[C@@H]3CN3C(=S)NC[C@@H]3Cc3ccccc3)C(=S)N2CCc2ccccc2)cc1	.	/	.	.	.	/
CCc1ccc2[nH]c(=O)c(CN(Cc3ccccc3)Cc3nnnn3Cc3ccco3)cc2c1	.	73	.	.	.	.
O=C(O)c1ccc(CNC(=O)C23CC4CC(CC(C4)C2)C3)cc1	.	/	.	.	.	.
CC(C)(C)c1ccc(C(=O)N/N=C/c2cccc(Cl)c2)cc1	.	.	.	.	.	.
Cc1ccc(Cn2nnc3c(=O)[nH]c(C4CCN(S(=O)(=O)c5ccc(F)cc5)CC4)nc32)cc1	.	84	.	.	.	.
CCCCOc1cccc2c(=O)n(CC(=O)Nc3ccc4c(c3)OCCO4)ccc12	.	/	.	.	.	/
CCCCOc1ccc(CSC(=N)N)cc1Cl	.	.	.	93	.	.
CCC(C(=O)OC)n1c(-c2ccccc2)nc2ccccc2c1=O (stereo unspecified)	.	71.2	.	.	.	.
CCc1ccc(-c2cc(C(=O)N/N=C/c3c[nH]c4ccccc34)[nH]n2)cc1	.	89	.	.	.	.
C=CCN1C(=O)CSC1=Nc1ccc(O)cc1	.	.	.	.	.	.
CCOC(=O)c1ccc(NC(=O)c2nc(SC)ncc2Cl)cc1	.	/	.	.	.	.
COc1ccc2ccccc2c1/C=N/Nc1cccc(C(=O)O)c1	.	/	.	.	.	.
Nc1ncnc2c1ncn2[C@@H]1O[C@H](C(=O)N[C@@H](CO)Cc2ccccc2)[C@@H](O)[C@H]1O	.	/	.	.	.	/
CC1(C(=O)NS(=O)(=O)c2ccccc2OC(F)(F)F)CCN1C(=O)c1ccco1 (stereo unspecified)	.	/	.	.	.	/
CC(C)NC(=O)C1C(c2ccc(C(F)(F)F)cc2)=Nc2ccccc2N1C(=O)c1cc2ccccc2[nH]1 (stereo unspecified)	.	/	/	/	/	/
COc1ccc(-n2c(C)cc(C(=O)CCl)c2C)cc1	40	.	.	101	.	95
CC(C)(C)c1ccc(C(=O)Nc2ccc(NC(=O)c3ccco3)cc2)cc1	.	73	.	.	.	.
CC1(Cc2cc(Cl)ccc2C(F)(F)F)C(=O)Nc2c(Cl)cccc21 (stereo unspecified)	.	/	.	.	.	/
Cc1ccc(S(=O)(=O)N2C[C@H]3n4c(=O)ccc(=O)n4C[C@H](OC(=O)NCC4CCCCC4)[C@@]3(O)C2)cc1	.	/	.	94.0	.	/
Cc1nn(Cc2ccc(Cl)cc2Cl)c(Cl)c1/C=C/C(=O)OCC(=O)NCC(F)(F)F	.	76.8	.	.	.	.
CCNC(=O)C1(C)CCN(C(=O)c2cccc(OC(F)(F)F)c2)C1 (stereo unspecified)	.	/	.	.	.	/
CCOc1ccc(S(=O)(=O)N(C(=O)c2ccco2)c2cc3sc(=O)oc3c3ccccc23)cc1	.	.	52	.	.	.
O=C(Cn1c(=O)oc2ccccc21)NCC1COc2ccccc2O1 (stereo unspecified)	.	/	.	.	.	.
Cc1cc(OCC(=O)N[C@@H](Cc2ccccc2)c2nc3ccccc3[nH]2)ccc1Cl	.	72	.	.	.	.
Cc1cc(C)c2cc(CN(Cc3ccc4c(c3)OCO4)Cc3nnnn3Cc3ccco3)c(=O)[nH]c2c1	.	71	.	.	.	.
